According to PubChem BioAssay (NCATS):
Inconclusive results are not listed. Where a call stands in place of a potency, no number is given. Calls of active or inactive are those of the source. Calls come from the whole dose curve; as a rule, active = well fitted cell-killing curve with a large enough effect; inconclusive = small, poorly fitted or top-dose-only effect; inactive = flat fitted curve, though single readings scatter.

assay: Quantitative highthroughput screen to assess conditional lethalithy of NOMO1 cells grown in RPMI1640 with untreated serum (RPMI+s) (AID 1963876); conditions: NOMO1 AML cells in RPMI+serum, CellTiter-Glo viability, 48 h; series mostly up to 45.8 µM; note: nearly all actives have a fitted effect of over 35% in size
From the text: Assay Provider: Jason Cantor Ph.D.
Department of Biochemistry
University of Wisconsin-Madison, Madison, WI, USA
Chemical screening studies have identified drug sensitivities across hundreds of cancer cell lines but most putative therapeutics fail to translate. Discovery and development of drug candidates in models that more accurately reflect nutrient levels in human blood is a major challenge. Here we performed high-throughput screens in conventional versus Human Plasma-Like Medium (HPLM) to identify compounds that were "missed" when screening using the artificial culture condition. Sets of conditional anticancer compounds spanned phases of clinical development and included non-oncology drugs were assessed. […] We also traced conditional phenotypes for several chemotherapeutics to availability of HPLM-specific metabolites and confirmed others for compounds whose reported targets are encoded by nonessential genes. Our findings establish generalizable strategies for exploiting conditional lethality in HPLM to reveal therapeutic candidates and mechanisms of action in cancer cells.
Described herein are the results of each viability screens against three cell lines: NOMO1 (an acute myeloid leukemia cell line); P12-Ichikawa (a T-cell acute lymphoblastic leukemia); and SEM (a B-cell ALL). Each assay was screened using 3 different cell culture media: homemade human plasma-Like medium with 10% dialyzed fetal bovine serum (HPLM+ds); RPMI1640 with 10% untreated FBS and 5mM glucose (RPMI+s); and RPMI1640 with 10% dialyzed fetal bovine serum and 5 mM glucose (RPMI+ds).
PROTOCOL TABLE (as described by Inglese J, Shamu CE and Guy RK. 2007)
SEQUENCE No. (e.g., 1, 2, 3, etc.); […] (e.g., Cells, Incubation, Reagent, etc.); VALUE and DESCRIPTION.
1; Cells; 5 uL; white, solid bottom 1536-well Greiner assay plate.
2; Compounds; 23 nL; Kalypsis pin tool (Wako USA) equipped with a 1536-well pin head to transfer to the assay plates.
3; Incubation; 48 hours; 37C incubation.
4; Reagent; 3 uL; CellTiter Glo (Promega).
5; Incubation; 5 min, room temperature
6; Detection; Luminescence, Viewlux PerkinElmer.
NOTES (numbers refer to Sequence numbers above)
1. Briefly, 5 ul of cell reagent was dispensed using a Multidrop Combi Dispenser. The NOMO1 and SEM cells were plated at 500 cells/well and the P12-Ichikawa line at 1000 cells/well.
2. After seeding the cells, 23 nL of MIPE 4.1 library compounds (in DMSO) were added to each plate using a Kalypsys 1536 Pintool dispenser. Bortezomib at final concentration of […] and DMSO were added to each plate as positive and negative controls respectively. For each screen, MIPE 4.1 compounds were added over an eleven-point concentration range […] in 3-fold dilutions.
3. Each plate was covered with a stainless steel gasketed lid to prevent evaporation and incubated for 48 hour at 37C, 95% relative humidity, and 5% CO2.
4-5. Three microliter CellTilter-GloTM luminescent substrate mix (Promega) reagent was added to the assay plate and incubated at room temperature for 5 min.
6. The luminescence signal was measured using a ViewLux (PerkinElmer) multiplate reader with a 2 second exposure time per plate. Data for each compound were normalized as percent viability such that measurements for DMSO and the empty well controls in each plate were defined as 100% and 0%, respectively.
Potency is the fitted concentration of half-maximal effect.

SMILES	Potency
CC[C@H](C=C[C@@H](C)[C@H]1CC[C@H]2[C@@H]3CC=C4C[C@@H](O)CC[C@]4(C)[C@@H]3CC[C@]12C)C(C)C	inactive
CCCc1nc2c(C)cc(-c3nc4ccccc4n3C)cc2n1Cc1ccc(-c2ccccc2C(=O)O)cc1	inactive
CNC1CCC(N(Cc2cccc(-c3ccncc3)c2)C(=O)c2sc3c(F)ccc(F)c3c2Cl)CC1 (stereo not given)	inactive
CC(C)(C)c1[nH]cnc1C=c1[nH]c(=O)c(=Cc2ccccc2)[nH]c1=O	0.0068 µM (active)
Cc1ccccc1C(C(=O)NC1CCCCC1)N(C(=O)Cn1ccnc1C)c1cccc(F)c1 (stereo not given)	inactive
O=c1[nH]nc(Sc2ncc([N+](=O)[O-])s2)n1-c1ccc2c(c1)OCCO2	9.35 µM (active)
C=CCNc1c(O)cc2c(O)c1C[C@@H](C)C[C@H](OC)[C@@H](O)[C@@H](C)C=C(C)[C@H](OC(N)=O)[C@@H](OC)C=CC=C(C)C(=O)N2	10.5 µM (active)
COc1cc2c(Oc3ccc(NC(=O)C4(C(=O)Nc5ccc(F)cc5)CC4)cc3F)ccnc2cc1OCCCN1CCOCC1	11.8 µM (active)
C#Cc1cccc(Nc2ncnc3cc(OCCOC)c(OCCOC)cc23)c1	inactive
CC(C)OC(=O)C(C(=O)OC(C)C)=C1SC=CS1	inactive
C[C@]12CC[C@H](O)CC1=CC[C@@H]1[C@H]2CC[C@]2(C)C(c3cccnc3)=CC[C@H]12	inactive
COC(=O)C1=C(C)NC(C)=C(C(=O)OCCCN2CCC(c3ccccc3)(c3ccccc3)CC2)C1c1cccc([N+](=O)[O-])c1 (stereo not given)	inactive
COC(=O)Nc1nc2ccc(S(=O)c3ccccc3)cc2[nH]1 (stereo not given)	inactive
C=CC1=C(C(=O)O)N2C(=O)[C@@H](NC(=O)C(=NO)c3csc(N)n3)[C@H]2SC1	inactive
CN(NC(=O)CC(=O)NN(C)C(=S)c1ccccc1)C(=S)c1ccccc1	0.066 µM (active)
O=C1Cc2cc(CCN3CCN(c4nsc5ccccc45)CC3)c(Cl)cc2N1	inactive
N#CC(=C1Nc2ccccc2S1)c1ccnc(OCc2ccc(CN3CCOCC3)cc2)n1	8.33 µM (active)
Cc1cc(Cl)ccc1OCCCC(=O)NO	14.8 µM (active)
O=C1NC(=O)C(=Cc2ccc(-c3ccc(F)cc3)o2)S1	inactive
CCCS(=O)(=O)Nc1ccc(F)c(C(=O)c2c[nH]c3ncc(-c4ccc(Cl)cc4)cc23)c1F	inactive

SMILES	Potency
O=P(O)(O)C(O)(Cn1ccnc1)P(=O)(O)O	inactive
O=S(=O)(NCCNCC=Cc1ccc(Br)cc1)c1cccc2cnccc12	inactive
Cc1nn(C)c2c1C(c1ccc(C(F)(F)F)cc1)C(C#N)=C(N)O2 (stereo not given)	inactive
Cc1cc(C=c2sc3nc4ccccc4n3c2=O)c(C)n1-c1ccccc1	inactive
Cc1cnc(Nc2ccc(OCCN3CCCC3)cc2)nc1Nc1cccc(S(=O)(=O)NC(C)(C)C)c1	inactive
COc1ccc(C=CC(=O)Nc2ccccc2C(=O)O)cc1OC	inactive
N#Cc1c(NC(=O)c2cccc3ccccc23)sc2c1CCCC2	0.935 µM (active)
CN(C)S(=O)(=O)c1ccc2c(c1)C(=Cc1cc3c([nH]1)CCCC3)C(=O)N2	inactive
COc1cccc(-c2ccc(NC(=O)C3=C(C(=O)O)CCC3)c(F)c2)c1	inactive
COc1ccc2c(c1)CC[C@H]1[C@@H]2CC[C@]2(C)[C@@H](NCCCCCCN3C(=O)C=CC3=O)CC[C@H]12	inactive
CCCCNc1cc(C(=O)O)cc(S(N)(=O)=O)c1Oc1ccccc1	inactive
C[C@H](CCC(=O)O)[C@H]1CCC2C3C[C@H](O)[C@@H]4C[C@H](O)CC[C@]4(C)C3CC[C@@]21C (stereo not given in full)	inactive
C=CC(=O)Nc1cccc(Oc2nc(Nc3ccc(N4CCN(C)CC4)cc3OC)ncc2Cl)c1	inactive
CC1=CC(=O)c2ccccc2C1=O	inactive
COc1cc(F)c(F)c(Nc2ccc(I)cc2F)c1NS(=O)(=O)C1(C[C@H](O)CO)CC1	inactive
Cc1c(CCOc2ccc(C(=O)O)cc2)c2cc(Cl)ccc2n1C(c1ccccc1)c1ccccc1	inactive
COc1ccc2cc([S+]([O-])Cc3ncc(C)c(OC)c3C)nc2c1	inactive
O=C(Nc1cccc(Br)c1)c1cccc(S(=O)(=O)N2CCCCCC2)c1	inactive
Cc1cc2cc3c(C)cc(=O)oc3c(C)c2o1	inactive
O=C(O)COCCN1CCN(C(c2ccccc2)c2ccc(Cl)cc2)CC1 (stereo not given)	inactive
